Screening results (PubChem BioAssay)
Coupling enz: inhibits coupling enzyme system, counter-screen for aldolase hits. 0.67% of 290,000 active. activity change, negative = inhibition, % at 58.2 µM, hits read low. AID 2472. coupling enzyme system counterscreen, AmpLite Red fluorescence; in the data active = activity change below about -30%
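Fluorescence at 525 nm excitation and 598 nm emission measured inhibition of the coupled detection system without aldolase. Compounds (at 57.5 uM final) were preincubated 10 min at room temperature with coupling enzyme reagent before a 20 min substrate/AmpLite Red step.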
TrxR1 inh: inhibitors of rat thioredoxin reductase 1; 1% of 390,000 active; Potency, µM (series often up to 114 µM), actives largely listed as inhibitors; recombinant rTrxR1, NADPH fluorescence consumption, selenite substrate; O89049; also: nearly all actives have a fitted effect of over 65% in size
Target sequence (O89049 whole entry, looked up): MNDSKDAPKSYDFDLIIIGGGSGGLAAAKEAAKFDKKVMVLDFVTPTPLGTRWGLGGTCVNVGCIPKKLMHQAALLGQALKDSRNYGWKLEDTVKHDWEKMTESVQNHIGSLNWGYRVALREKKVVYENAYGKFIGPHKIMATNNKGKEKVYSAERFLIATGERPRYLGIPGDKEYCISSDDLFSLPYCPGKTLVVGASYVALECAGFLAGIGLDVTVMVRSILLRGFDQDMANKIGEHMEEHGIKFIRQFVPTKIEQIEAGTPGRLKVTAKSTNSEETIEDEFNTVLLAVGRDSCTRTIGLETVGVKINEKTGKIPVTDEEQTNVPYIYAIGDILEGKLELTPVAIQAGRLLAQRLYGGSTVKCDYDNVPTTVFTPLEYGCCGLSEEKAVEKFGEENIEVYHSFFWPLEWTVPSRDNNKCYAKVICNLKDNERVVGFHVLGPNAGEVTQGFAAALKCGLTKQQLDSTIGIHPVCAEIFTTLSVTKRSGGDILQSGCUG
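Rat TrxR1 (90 nM in the dispensed reagent) was pre-reduced with 400 uM NADPH for 5 min at room temperature, then incubated with compound for 15 min. After 400 uM selenite was added, NADPH fluorescence (Ex 340/Em 450 nm) was followed for 8 min.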
TrxR1 substrate: is turned over as a substrate by rat TrxR1. O89049. 0.01% of 390,000 active. purified TrxR1 substrate turnover, NADPH consumption readout. Potency, µM (highest dose often 114 µM). AID 588456; also: nearly all actives have a fitted effect of over 50% in size
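Rat TrxR1, dispensed at 90 nM, was prereduced with 400 uM NADPH (final) for 5 min at ~22 deg C, then incubated with compound 15 min before 400 uM selenite. A first-read NADPH fluorescence drop versus no-compound background flagged substrates.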
GALK inhibitor: blocks human galactokinase activity | Potency, µM (series often up to 57.5 µM), most hits filed as inhibitors | 0.007% of 270,000 active | P51570 | Purified GALK, Kinase-Glo residual ATP luminescence | AID 1868
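ATP-depletion format; final 35 uM ATP, 100 uM D-galactose, 5 nM enzyme; pH 8.0 HEPES/Mg2+ buffer; 60 min RT; luminescence read 10 min after detection reagent.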
RORg inh: ROR gamma (mouse) transcription inhibition; Drosophila S2 Gal4-RORgamma UAS-luciferase reporter, 20 h; 5.4% of 310,000 active; Potency, µM (titrated, usually from 53.6 µM), most hits filed as inhibitors; AID 2551; P51450; also: nearly all actives have a fitted effect of over 60% in size
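Stable Schneider cell line, Gal4 DNA-binding domain fused to ROR gamma, UAS-luciferase. Cmpd 1 hr RT → CuSO4 700 uM final → 20 hr RT → luciferase reagent 10 min → luminescence.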
VP16 counter: Gal4-VP16 reporter inhibition counter-screen; Drosophila S2 Gal4-VP16 UAS-luciferase, luminescence, 20 h; Potency, µM (series often up to 53.6 µM), most hits filed as inhibitors; 3.5% of 310,000 active; AID 2546;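 also: Gal4-VP16 expression switched on by copper sulfate through the metallothionein promoter; nearly all actives have a fitted effect of over 50% in size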
A number is an active result; – = inactive; ? = inconclusive; · = no result shown. Hits are enriched below; roughly 5.9% of the tested compounds scored in any of these assays. Unless noted, calls follow the shape of the dose curve; as a rule, active = well fitted curve in the direction sought with a large enough effect; inconclusive = small, poorly fitted or top-dose-only effect, or another doubt; inactive = no such curve, though single readings can be large; an effect the other way counts as inactive or inconclusive.

SMILES	Coupling enz	TrxR1 inh	TrxR1 substrate	GALK inhibitor	RORg inh	VP16 counter
C=CCNC(=S)NNc1nc(Nc2ccccc2)nc(N2CCCCC2)n1	–	–	–	–	4µM	?
COc1ccc(/C=N/NC(=O)CNC(=O)/C=C/c2ccco2)cc1OC	–	32µM	–	–	–	–
Cc1cccc(N2CC(C(=O)Nc3nnc(SCC(=O)Nc4nccs4)s3)CC2=O)c1 (stereo not given)	–	–	–	–	–	–
CCn1cc(CN2CCC(n3nccc3NC(=O)c3ccc(OC)cc3)CC2)cn1	–	–	–	–	–	–
O=C(CC1S/C(=N/N=C2CCCCCC2)NC1=O)Nc1ccc(Br)cc1F (stereo not given)	·	–	–	–	2.24µM	5.62µM
CCCCn1c(=O)[nH]c(=O)c2c1nc(-c1ccsc1)n2Cc1ccccc1	–	–	–	–	–	–
O=C(NNC(=S)Nc1cccc2ccccc12)c1cccc(Br)c1	–	?	–	–	–	?
COCc1cc(=O)[nH]c(Nc2nc3ccccc3o2)n1	–	–	–	–	3.5µM	?
CCN1CCN(C(=O)C(C)N(c2ccc(C)cc2)S(C)(=O)=O)CC1 (stereo not given)	–	–	–	–	–	–
O=C1CC(Sc2ncccn2)C(=O)N1c1ccccc1C(F)(F)F (stereo not given)	–	?	–	–	4.5µM	7.1µM
CN(c1ccc(C(=O)NC2CCCC2)cc1)S(=O)(=O)c1ccccc1	–	–	–	–	–	–
CSc1sc(C(=O)NN)c2c1C(O)CCC2 (stereo not given)	·	–	–	·	·	·
Cc1ccc(NC(=O)CN2C(=O)COc3ccc(S(=O)(=O)N4CCOCC4)cc32)c(Cl)c1	·	–	–	·	·	·
Cn1c(/N=C/c2cccs2)nc2ccccc21	–	–	–	–	–	–
CC1(C)CC(NC(=S)NCc2ccc3c(c2)OCO3)CC(C)(C)N1	–	·	·	–	–	–
CC(C)c1ccc(/C=C/C(=O)Nc2nncs2)cc1	–	–	–	–	13µM	–
O=C(O)c1ccc(/C=N/NC(=O)c2ccc3c(c2)OCCO3)cc1	·	–	–	–	?	–
CC1=CC2(O)OCCN(CCO)C2=CC1=O (stereo not given)	-67	–	–	–	16µM	16µM
NS(=O)(=O)c1ccc(NC(=S)Nc2ccc(S(=O)(=O)N3CCCC3)cc2)cc1	–	?	–	–	–	–
CCCCC(=O)NC(=S)NNS(=O)(=O)c1ccccc1	–	–	–	–	12.6µM	20µM
O=C(N[C@@H](Cc1ccccc1)c1nc2ccccc2[nH]1)c1cc([N+](=O)[O-])ccc1Cl	–	–	–	–	–	–
O=c1[nH]cnc2scc(-c3cccs3)c12	–	–	–	–	–	–
COc1ccc2nc(-c3ccco3)c(-c3ccco3)nc2c1	-32	8.9µM	–	–	?	–
CCCCCCCCc1nc(=S)[nH][nH]1	–	–	–	–	10µM	?
Cc1nc2ccc(NC(=O)NC(=O)c3c(Cl)cccc3Cl)cc2o1	–	–	–	–	–	–
SMILES	Coupling enz	TrxR1 inh	TrxR1 substrate	GALK inhibitor	RORg inh	VP16 counter
COCCCN=C(c1ccco1)n1c(=S)nc(-c2ccco2)n(CCCOC)c1=S	-33	?	–	–	–	?
O=C(O)c1ccc(CN2C(=O)c3cccc4c([N+](=O)[O-])ccc(c34)C2=O)cc1	–	?	–	–	?	7.08µM
C=C(C)CNC(=S)N/N=C/C1=CCC2CC1C2(C)C (stereo not given)	–	–	–	–	0.79µM	1.6µM
COc1cccc(-c2nnc(NC(=O)c3ccc4ncsc4c3)o2)c1	–	–	–	–	0.562µM	0.562µM
CCOc1ccc(/C=C2\SC(=S)N(CCC(=O)O)C2=O)cc1	–	–	–	–	1.1µM	–
COc1cccc2c1C(=O)c1c(O)c3c(c(O)c1C2=O)C[C@@](O)(C(=O)CO)C[C@@H]3OC1C[C@@H](N)[C@H](O)[C@H](C)O1 (stereo not given in full)	–	·	·	·	2.5µM	?
C=C(C)COc1ccc(-c2[nH]ncc2-c2ccc(OC)cc2)c(O)c1	–	–	–	–	11µM	?
CCCCNC(=O)c1ccc2c(c1)NC(=O)C(CS(=O)(=O)Cc1cccc(C)c1)N2 (stereo not given)	·	–	–	·	·	·
Cc1cc(C(=O)COC(=O)c2ccc[nH]c2=O)c(C)n1CCc1ccc(F)cc1	–	–	–	–	–	–
